T1: UNK ZnF1-6 (called full-length) (human, UniProt Q9C0B0 30-357)
T1 sequence: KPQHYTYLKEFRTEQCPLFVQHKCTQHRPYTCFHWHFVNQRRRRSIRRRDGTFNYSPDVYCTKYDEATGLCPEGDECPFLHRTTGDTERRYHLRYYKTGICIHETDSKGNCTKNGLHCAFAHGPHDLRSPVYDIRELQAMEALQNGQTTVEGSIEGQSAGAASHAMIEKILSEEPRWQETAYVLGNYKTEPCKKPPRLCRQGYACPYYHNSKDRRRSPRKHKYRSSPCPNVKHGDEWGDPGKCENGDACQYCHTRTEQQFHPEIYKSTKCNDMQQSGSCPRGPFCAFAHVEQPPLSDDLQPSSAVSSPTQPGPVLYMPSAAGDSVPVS

B1: ENSG00000142634:stop:overlap|stop_codon|ENSG00000142634|stop_codon|NA|stop_codon (ssRNA)
RNA: GGGAGUUCUACAGUCCGACGAUCAGGCGGAGGAGAUGAAGCAGCGGAAAGCGGCCUUCAAGGAGCUGCAGUCCACCUUUAAGUAGCGGGGGCUGCAGCCGACCGCCCUGCUCCGGCCCCAGUGUGGUGGGCGAGGGUGGCGCACAACAGAGGAUUGAGCAUCA
B2: ENSG00000100154:stop:overlap|stop_codon|ENSG00000100154|stop_codon|NA|stop_codon (ssRNA)
RNA: GGGAGUUCUACAGUCCGACGAUCAGCCAGUGAAGGCAGGUGACACUUACCUCCACCAGGUGAUGCAGGCUGUGGUGAUAAACUAGAGUGUGAAGAGCUCAGAGUGCAGCCUCUGGCCUUGCCACUCACAAGCUGUAGGACACUCAACAGAGGAUUGAGCAUCA
B3: chr18:33333173:33333394:-|CDS|ENSG00000166960|control|control|control (ssRNA)
RNA: GGGAGUUCUACAGUCCGACGAUCACAUUUUGAAAAACAAAAGACAGAGUUAGAAGAAGCAAAUGCAAAGAUUCAAGCAGACAUAGACUACAUGAAUGAACAUGGCCCUCUACUGGACUCUAAGCAGAAUCAGGAACUUCAAGACAACAGAGGAUUGAGCAUCA
B4: chr3:142163631:142163732:-|3pUTR|ENSG00000175066|unk|total|mutant (ssRNA)
RNA: GGGAGUUCUACAGUCCGACGAUCCCCAAAGUGCUGGGAUUGCAGCCGUGAACCACUGCACCCAGCCAAUGGGUGUAAUUUCACCGGAAAUAAUUCUUUUUGUCAGAAUGUACUGAAUUGUAAUAUUAAUACCUGAAAAUUUGUCAACAGAGGAUUGAGCAUCA
B5: ENSG00000101596:stop:overlap|stop_codon|ENSG00000101596|stop_codon|NA|stop_codon (ssRNA)
RNA: GGGAGUUCUACAGUCCGACGAUCUUAGUUGUAAUAAAAUAAAAGAUAAUGACAAAGAAGAUGGCUGCUUCUAUUUCAGGUUAUAGUUGAAGUCCUGCCUAAUCAACCUGUGAAGUUAGUACCUAAAAUUAAACCACCUACACCCAACAGAGGAUUGAGCAUCA
B6: chr20:18487131:18487232:-|3pUTR|ENSG00000089050|msi1|FALSE|unique (ssRNA)
RNA: GGGAGUUCUACAGUCCGACGAUCAAAUAUAGUAACCAGUAACCACAGCUAGCUGUAAAAUUGAAAAUUCAGUUCAGUCAAACUAGCCAUAUUUCAAGUGCUCAACAGCCACUGGUGGCUAUUGGUUACCUUACUGACCAGCCACAACAGAGGAUUGAGCAUCA
B7: chr9:34635388:34635489:-|3pUTR|ENSG00000147955|msi1|total|mutant (ssRNA)
RNA: GGGAGUUCUACAGUCCGACGAUCGGGAUAUCCAUGCUUAUGUAUCCAAACACAGAGACCCAUGGGAACAAAUGAGACACAUACCGAUACUGAGACCUGUGUGUACAGCCGGACCAUGCACUCACACCCAUCUGGAGAGGGAGCCAACAGAGGAUUGAGCAUCA
B8: chr1:16124655:16124788:-|3pUTR|ENSG00000142627|msi1|total|mutant (ssRNA)
RNA: GGGAGUUCUACAGUCCGACGAUCAGACUGUGAACUUGACUGGGUGAGACCCAAAGCGGUCCCUGUCCCUCCCGUGCCUUCUUCCGACCCUCGGGCCCCAUCCUCAUCCCUGACUGGCCAAACCCUUGCUUUCCUGGGCCUUUGCAACAGAGGAUUGAGCAUCA
B9: ENSG00000070961:be:win_2401|CDS|ENSG00000070961|bound_else_gene|NA|bound_elsewhere_windowed (ssRNA)
RNA: GGGAGUUCUACAGUCCGACGAUCGAUGGCCCAGCACUAAAGAAAGCAGAUGUUGGAUUUGCAAUGGGUAUUGCUGGAACUGAUGUAGCUAAAGAAGCAUCCGAUAUUAUUCUCACAGAUGACAACUUUACAAGCAUUGUUAAACAACAGAGGAUUGAGCAUCA
B10: chr1:6592219:6592320:-|3pUTR|ENSG00000162413|unk|total|mutant (ssRNA)
RNA: GGGAGUUCUACAGUCCGACGAUCCCCAAAGCCGCCUUGGCUUGAGUUUUUGUCCUUGCCUCCUUUUCCGAGAAGAGGGCAUUCCGACUGCAUUUUCCUGGUUAAAGAAGGUUAAAGCAAAUGUUUAUUGCCUUUUCCCGUGAACAACAGAGGAUUGAGCAUCA
B11: ENSG00000168297:stop:overlap|stop_codon|ENSG00000168297|stop_codon|NA|stop_codon (ssRNA)
RNA: GGGAGUUCUACAGUCCGACGAUCCUGGGGCCAGCUCACCUCUCACGUCCCCGUCAUCGCCAACUCCACCCUCUACAUCAGGUUAGUGAUGGAGUAAAGUGACAUGCCACCUUCCUGUCCGCCAACAGGAGGAGCGGGCUGUGCCAACAGAGGAUUGAGCAUCA
B12: chr22:40826605:40826706:-|CDS|ENSG00000100380|unk|total|mutant (ssRNA)
RNA: GGGAGUUCUACAGUCCGACGAUCCACCAAAUUACAGGUCUAAAUAAGAGAUGGAAUUCCGGAUAAUAAACUUACUGACCCAGCCGGACACUUUUUAAAUACUAAUGAACCCUUUCUUUUCAGGAUCCAGAAGUUAUGGUGGCUCAACAGAGGAUUGAGCAUCA
B13: ENSG00000143373:stop:overlap|stop_codon|ENSG00000143373|stop_codon|NA|stop_codon (ssRNA)
RNA: GGGAGUUCUACAGUCCGACGAUCACUUCCGCACGCAUGGCAUGGCGUUCAUCAGGGCUCGGCAGGGGGCUGUUGGGGACAACUAGUCUCCAAGGCCUGGGACUGACCAGCCCCUUCCUCUUGGAGCCUGGUUUUCCCUACUGCCAACAGAGGAUUGAGCAUCA
B14: ENSG00000136451:be:win_2201|3pUTR|ENSG00000136451|bound_else_gene|NA|bound_elsewhere_windowed (ssRNA)
RNA: GGGAGUUCUACAGUCCGACGAUCAUUGUGACCUGAUAUUUGGAGAUGUAAAUAUUGCUCAGCAUAUUAAUCCCGAUGGAAUAUAGCAUUGUAGUUGACUUUUUAAAAAAAAAAAAAAUUUAAAAAAAAUCUACAAAUUGUGUUCAACAGAGGAUUGAGCAUCA

Whole data set: some 5,800 sequences, median “enrichment r” near 0.68, cut for the highest 2% near 11. A selection follows.

In this experiment the target is T1, UNK ZnF1-6 (called full-length). Kind of experiment: nsRBNS (natural sequence RNA bind-n-seq); RBNS binding buffer (assumed for nsRBNS): 25 mM Tris pH 7.5, 150 mM KCl, 3 mM MgCl2, 0.01% Triton X-100, 500 ug/ml BSA, 20 U/ml SUPERase-In, 4 C; UNK is unkempt and MSI1 is Musashi-1; names of the RNAs are library labels; protein concentration not given here; high values mean tight binding.
The molecule B1 registered a binding signal of 1.43 enrichment R.

B2: the binding signal was 0.552 enrichment R.

In the case of B3, the binding signal was 0.467 enrichment R.

Take B4: the binding signal worked out at 0.381 enrichment R.

Regarding B5, the binding signal came out at 1.46 enrichment R.

B6 registered a binding signal of 0.375 enrichment R.

Take B7: the binding signal stood at 0.886 enrichment R.

In turn, B8 registered a binding signal of 1.06 enrichment R.

Consider B9, for which the binding signal stood at 0.531 enrichment R.

Take B10: the binding signal is 0.414 enrichment R.

B11 returned a binding signal of 1.05 enrichment R.

As to B12, the binding signal was 0.405 enrichment R.

Turning to B13, the binding signal turned out to be 0.569 enrichment R.

Take B14: the binding signal worked out at 0.637 enrichment R.

Source of the values: paper PMC12136788.
